From PubChem BioAssay AID1903 (Southern Research Specialized Biocontainment Screening …, 2009)
Screen size: about 310,000 compounds; about 1,200 (0.39%) were called active. No rule for the calls is given here. Only a sample is shown. Entries with a potency or affinity are not part of this list.

What follows are molecules tested against Large T antigen (Simian virus 40) (UniProt P03070) (assay: TAg ATPase/helicase activity blockers – biochemical (AID 1903)). Details: SV40 large T antigen ATPase/helicase inhibition assay; at 20 µM; hits give high values.
Chain of Large T antigen (Simian virus 40) (P03070 whole entry, looked up): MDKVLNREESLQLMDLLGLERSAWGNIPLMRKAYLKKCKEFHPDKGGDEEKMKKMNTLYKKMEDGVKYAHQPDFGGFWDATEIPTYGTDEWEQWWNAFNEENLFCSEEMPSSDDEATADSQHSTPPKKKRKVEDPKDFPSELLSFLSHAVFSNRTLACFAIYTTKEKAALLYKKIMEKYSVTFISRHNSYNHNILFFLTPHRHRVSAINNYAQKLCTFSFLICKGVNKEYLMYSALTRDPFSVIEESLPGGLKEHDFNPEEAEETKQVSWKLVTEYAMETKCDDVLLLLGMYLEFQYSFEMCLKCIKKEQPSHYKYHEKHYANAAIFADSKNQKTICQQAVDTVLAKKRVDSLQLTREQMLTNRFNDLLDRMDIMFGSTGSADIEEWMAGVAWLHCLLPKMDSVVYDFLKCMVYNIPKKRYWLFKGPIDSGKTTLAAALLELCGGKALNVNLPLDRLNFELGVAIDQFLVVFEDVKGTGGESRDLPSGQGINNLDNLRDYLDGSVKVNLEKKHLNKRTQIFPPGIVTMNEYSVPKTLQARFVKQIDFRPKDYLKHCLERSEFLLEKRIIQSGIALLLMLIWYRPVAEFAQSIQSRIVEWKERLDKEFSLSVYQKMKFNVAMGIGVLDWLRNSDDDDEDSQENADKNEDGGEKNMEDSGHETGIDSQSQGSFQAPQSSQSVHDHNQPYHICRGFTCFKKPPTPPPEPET

inhibition, inactive:
Cc1cccc2cc3c(nc12)-c1ccccc1C3=O 7.99%
Cc1ccc(Cl)c(OC(=O)C2CSC3(C)CCC(=O)N23)c1 (configuration not stated) 28%
CC(C)Sc1nc2ccccc2n1CC(=O)NCc1ccc2c(c1)OCO2 10.4%
O=C(O)/C=C/c1cnn(-c2ccccc2)c1 6.6%
O=C(c1cnn(-c2ccccc2)c1)c1ccccc1O -1.98%
CCN(CC)S(=O)(=O)c1ccc(N=Nc2c(N)[nH]c(=O)[nH]c2=O)cc1 12.4%
O=C(CCn1c(=S)[nH]c2ccccc2c1=O)NCCc1ccccc1 4.97%
O=C(CCn1c(=S)[nH]c2ccccc2c1=O)NCCc1ccc(Cl)cc1 7.2%
CC(=O)NC(CC(=O)N1CCCC1)c1ccccc1 (configuration not stated) 21.8%
O=C(NCc1ccc2c(c1)OCO2)c1ccc2c(c1)S(=O)(=O)c1ccccc1C2=O 0.8%
Cn1c(=O)oc2cc(S(=O)(=O)NC3CCCCC3)ccc21 -17.1%
Cn1c(=O)oc2cc(S(=O)(=O)NC3CCCCCCC3)ccc21 -1.85%
CCCCC(=O)Nc1ccc(C(=O)NCCc2ccc(S(N)(=O)=O)cc2)cc1 1.78%
N=c1c2c(ncn1Cc1ccco1)Oc1cc(O)ccc1C2c1ccccc1 (configuration not stated) 26.2%
O=C1NN(c2ccccc2)C(=O)/C1=C\c1ccccc1 17.5%
O=C1NN(c2ccccc2)C(=O)/C1=C/c1cccs1 28.5%
COc1ccc(-c2nc(CS(=O)(=O)CC(=O)NCCCc3ccccc3)c(C)o2)cc1 -0.82%
O=C(OCC(=O)N1CCCc2ccccc21)c1cc(S(=O)(=O)N2CCOCC2)ccc1Cl 15.5%
O=C(COc1ccc2ccccc2c1Br)NCc1ccccn1 9.07%
Cc1ccc(NS(=O)(=O)c2cc3c4c(c2)CC(=O)N4CCC3)cc1C 7.5%
Cc1ccc(S(=O)(=O)Nc2ccc(N(C)C)cc2)cc1 37.5%
Cc1cccc(C)c1NS(=O)(=O)c1cc2c3c(c1)CC(=O)N3CCC2 -3.87%
CN(C)c1ccc(NS(=O)(=O)c2cc(Cl)ccc2Cl)cc1 25.6%
CN(C)c1ccc(S(=O)(=O)c2ccc(Cl)cc2)cc1 1.2%
CCN(CC)S(=O)(=O)c1cc(NS(=O)(=O)c2cccc(Cl)c2)ccc1C 2.93%
O=C(CN1C(=O)C(=O)N(Cc2ccco2)C1=O)c1c[nH]c2ccccc12 28.3%
C=CCc1ccc(OCCOCCOc2ccccc2[N+](=O)[O-])c(OC)c1 -1.8%
C=CCOc1ccc(C2c3c(oc4ccccc4c3=O)C(=O)N2CCCN2CCOCC2)cc1 (configuration not stated) 10.1%
O=C(COn1nnc2ccc(Cl)cc21)Nc1ccc(F)cc1 19.7%
COc1cc(/C=C2\N=C(C)OC2=O)cc(Cl)c1OC(C)=O 13.6%
CC(=O)NC1CC2CCCC(C1)N2S(=O)(=O)c1cccc(F)c1 (configuration not stated) 2.38%
COc1ccc(S(=O)(=O)Nc2cccc(-c3ccc4nncn4n3)c2)c(OC)c1 12.4%
Brc1ccc(-c2nc3ncccn3c2NC2CCCCC2)o1 12.4%
Cc1ccc(Nc2c(-c3ccc(C)o3)nc3ncccn23)cc1 33.8%
Cc1ccc(-n2cc(CCCCCCCCC(=O)O)nn2)cc1 8.47%
COc1ccc(/C=N/NC(=O)CN2CCSCC2)c(OC)c1 17.5%
COc1ccc(NC(=O)/C=C/C(=O)O)cc1Cl 4.09%
COC(=O)/C=C/C(=O)Nc1cccc(C(F)(F)F)c1 17.3%
CCCCC(=O)c1ccc(O)cc1 4.42%
O=C(CCCC(=O)c1ccc(O)cc1)c1ccc(O)cc1 9%
COc1ccc(N2CCN(C(=O)C3COc4ccccc4O3)CC2)cc1 (configuration not stated) 15.2%
O=C(O)CCCC(=O)N(Cc1ccccc1)Cc1ccccc1 8.76%
COc1ccc(OC)c(S(=O)(=O)N2CCC(C(=O)N3CCc4ccccc4C3)CC2)c1 -3.29%
Cc1ccc(C(=O)Nc2nc(=O)n(C(=O)c3ccccc3Cl)s2)cc1 6.99%
COc1ccc(Nc2cc(Nc3ccc(OC)cc3)ncn2)cc1 6.82%
CN(C)c1ccc(Nc2ccc([N+](=O)[O-])cn2)cc1 32.5%
COc1ccc(S(=O)(=O)N2CCCN(CC(=O)Nc3ccc4c(c3)OCO4)CC2)cc1 -44.5%
O=C(COC(=O)C1=COCCO1)NC1CCCCC1 4.07%
COC(=O)C1=C(C)N=c2s/c(=C3\C(=O)Nc4ccccc43)c(=O)n2C1c1ccccc1 (configuration not stated) 12.3%
CCOC(=O)C1=C(C)N=c2s/c(=C3/C(=O)Nc4ccccc43)c(=O)n2C1c1ccc(C)cc1 (configuration not stated) 24.6%
O=C(CCCC(=O)NCCc1ccccc1)NCCc1ccccc1 3.18%
Cc1ccc(S(=O)(=O)N2CCCC(c3nc(-c4ccc(C)o4)no3)C2)cc1 (configuration not stated) 6.08%
Cc1ccc(-c2noc(C3CCCN(S(=O)(=O)c4ccc5ccccc5c4)C3)n2)o1 (configuration not stated) -0.86%
CC(C)(C)c1cc(-c2nc(N)nc(N)n2)cc(C(C)(C)C)c1 6.71%
COc1cccc(CN2CCCC(N3CCc4ccccc4C3)C2)c1O (configuration not stated) 11.4%
CC1CCN(C2=C(NS(=O)(=O)c3ccc(Cl)cc3)C(=O)c3ccccc3C2=O)CC1 16.2%
COc1ccc(C(=O)Nc2cccc3ccccc23)cc1 16.2%
COc1ccc(NC(=O)Nc2ccc(O)c3ccccc23)cc1 27.9%
CC1(C)Cc2ccccc2C(=C(C#N)C#N)N1 4.69%
CCOC(=O)c1ccc(NC(=O)c2cc3ccccc3o2)cc1 8.26%
O=C1N/C(=C/c2ccc(Br)cc2)C(O)=C1C=NCc1ccccc1 4.99%
O=C1N/C(=C\c2ccccc2)C(O)=C1C=NCc1ccccc1 18.3%
COC1=C(Nc2ccc(C)cc2)C(=O)c2ccccc2C1=O 3.75%
COC1=C(Nc2ccccc2)C(=O)c2ccccc2C1=O -28.6%
Cc1ccc(-c2nc(CS(=O)CC(=O)NCCN3CCOCC3)c(C)o2)cc1 (configuration not stated) -1.85%
CC(=O)Cc1nsc(Nc2ccc(F)cc2)n1 5.39%
CCOc1ccc(NC(=O)CN(C)CC(=O)Nc2ccc(Br)cc2F)cc1OCC 2.33%
COC(=O)CCCC1=CC2=CC(=O)C(C)(OC(=O)c3ccc(Cl)nc3)C(=O)C2=CO1 (configuration not stated) 23.8%
O=C(O)c1ccccc1Nc1ccc(OC(F)F)cc1 10.8%
Cc1ccc(NC(=S)NNc2ccc([N+](=O)[O-])cc2S(=O)(=O)Nc2ccccc2C(=O)O)cc1C 31.6%
CCN(CC)S(=O)(=O)c1ccc(/C=C/C(=O)OCC(=O)Nc2ccc(S(N)(=O)=O)cc2)cc1 0.26%
O=C(COc1ccc(Cl)cc1)NC1=NN(c2ccccc2)C(=O)C1 18.7%
CC(=O)NC1=NN(c2ccccc2)C(=O)C1 13.1%
COc1ccc(-c2nc3cc(C)ccn3c2NC(=O)c2ccccc2OC)cc1 9.33%
COc1ccc(NC(=O)CSCC(=O)NCCc2ccccn2)cc1 0.35%
CNCCc1ccccn1 13.3%
COCCN1Cc2cccc(C(=O)Nc3cccnc3)c2C1=O 1.93%
COc1cccc(CC(=O)OCC(=O)N(C)CC(=O)Nc2ccc(Cl)c(C(F)(F)F)c2)c1 5.39%
CCOc1ccccc1N(CC(=O)NC1CCCCC1)C(=O)CCC(=O)Nc1cc(C)ccn1 -4.71%
c1ccc(-c2csc(NC3=NCCCCC3)n2)cc1 -1.35%
Brc1ccc(-c2csc(NNC3=NCCCCC3)n2)cc1 21.1%
COC(=O)CN1C(=O)S/C(=C/c2ccc(N3CCCCC3)o2)C1=O 22.2%
O=C1NC(=O)/C(=C/c2ccc(N3CCOCC3)o2)N1 35.9%
CCOC(=O)CN1C(=O)S/C(=C/c2ccc(N3CCCCC3)o2)C1=O -40.7%
O=C1NC(=O)/C(=C\c2ccc(N3CCOCC3)o2)N1 12.2%
COc1ccc(-c2cn(Cc3ccc(C(N)=O)cc3)c(CCN)n2)cc1 15.2%
CCc1ccc(N2CC(C(=O)Nc3cc(C)on3)CC2=O)cc1 (configuration not stated) 7.18%
COc1ccc(S(=O)(=O)N2CCc3cc4c(cc3C2C)OCCCO4)cc1 (configuration not stated) -0.77%
O=C(/C=C/c1cccc([N+](=O)[O-])c1)NCC1CCCO1 (configuration not stated) 1.2%
CCNc1c(NC(=O)C2CCC(C)CC2)c(=O)oc2ccccc12 (configuration not stated) 7.89%
N#CCn1nnc(-c2ccc3c(c2)OCO3)n1 5.17%
COc1cc2nc(C3CCC3)nc(N3CCN(c4ccccn4)CC3)c2cc1OC 3.99%
CC(C)(C)OC(=O)N/N=C\c1ccc([N+](=O)[O-])s1 9.37%
Clc1cccc(N/N=C/c2ccc(N3CCOCC3)s2)c1 0.11%
O=C(N/N=C/c1ccc(N2CCOCC2)s1)c1ccccc1Br 28.7%
O=C(N/N=C/c1ccc(N2CCOCC2)s1)c1ccccc1Cl 19.1%
Cc1cc(-c2cc(-c3ccc(Cl)cc3)on2)nc(NCC2CC2)n1 19.1%
